Reference: the supplement of paper PMC10849652
The full data set covers some 7,900 targets. This sample favours those with a hit. About 0.6% of all pairs of compound and target were hits. Values without a mark were called inactive.

Columns and labels:
Assay in all cases: log2 fold change, soluble protein after heating vs DMSO (PISA); higher = thermal stabilisation; K562 cells, 10 uM, 30 min; active = over 0.2 and 3.5 SD of the protein, either way, in both replicates (recomputed)
[1] = compound: COC1=CC=C(C=C1)CN2C=CC3=C2C=C(C=C3)C(=O)NO
Procedure, shortened: (§1)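 K562 cells at 2×10^6 cells/mL were exposed to 10 μM compound for 30 min, then aliquots were heated for 3 min across 48°C-58°C, pooled, and extracted in PBS containing 0.5% NP-40 at 4°C. The supernatant after 21,000xg for 90 min was taken as soluble protein and measured by TMTpro 16plex LC-MS/MS with channel sums equalised. Thermal stability is reported relative to control samples, with values from duplicates. Fold changes are given on a log2 scale.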

filanesib = compound: CON(C)C(=O)N1N=C(c2cc(F)ccc2F)S[C@@]1(CCCN)c1ccccc1 [filanesib]
Procedure, shortened: as §1

zotarolimus = compound: CO[C@H]1C[C@@H]2CC[C@@H](C)[C@@](O)(O2)C(=O)C(=O)N2CCCC[C@H]2C(=O)O[C@H]([C@H](C)C[C@@H]2CC[C@H](n3cnnn3)[C@H](OC)C2)CC(=O)[C@H](C)/C=C(\C)[C@@H](O)[C@@H](OC)C(=O)[C@H](C)C[C@H](C)/C=C/C=C/C=C/1C [zotarolimus]
Procedure, shortened: as §1

idasanutlin = compound: COc1cc(C(=O)O)ccc1NC(=O)[C@@H]1N[C@@H](CC(C)(C)C)[C@](C#N)(c2ccc(Cl)cc2F)[C@H]1c1cccc(Cl)c1F [idasanutlin]
Procedure, shortened: as §1

alisertib = compound: COc1cc(Nc2ncc3c(n2)-c2ccc(Cl)cc2C(c2c(F)cccc2OC)=NC3)ccc1C(=O)O [alisertib]
Procedure, shortened: as §1

[2] = compound: COc1cc2nc(-c3cc(F)ccc3O)nc(N[C@@H]3CNC[C@H]3C(C)(C)O)c2cc1OC
Procedure, shortened: as §1

gefitinib = compound: COc1cc2ncnc(Nc3ccc(F)c(Cl)c3)c2cc1OCCCN1CCOCC1 [gefitinib]
Procedure, shortened: as §1

[3] = compound: COc1cccc2cc(-c3nc([C@H]4CC[C@H](C(=O)O)CC4)n4ncnc(N)c34)[nH]c12
Procedure, shortened: as §1

lapatinib = compound: CS(=O)(=O)CCNCc1ccc(-c2ccc3ncnc(Nc4ccc(OCc5cccc(F)c5)c(Cl)c4)c3c2)o1 [lapatinib]
Procedure, shortened: as §1

pictilisib = compound: CS(=O)(=O)N1CCN(Cc2cc3nc(-c4cccc5[nH]ncc45)nc(N4CCOCC4)c3s2)CC1 [pictilisib]
Procedure, shortened: as §1

[4] = compound: CS(=O)(=O)c1ccc(-c2cnc(N)c(C(=O)Nc3ccccc3)n2)cc1
Procedure, shortened: as §1

crizotinib = compound: C[C@@H](Oc1cc(-c2cnn(C3CCNCC3)c2)cnc1N)c1c(Cl)ccc(F)c1Cl [crizotinib]
Procedure, shortened: as §1

[5] = compound: C[C@@H]1COCCN1C2=NC(=NC(=C2)C3(CC3)S(=O)(=O)C)C4=C5C=CNC5=CC=C4
Procedure, shortened: as §1

[6] = compound: C[C@H](C1=CC=C(C=C1)C(=O)NC2=C3C=CNC3=NC=C2)N
Procedure, shortened: as §1

duvelisib = compound: C[C@H](Nc1ncnc2nc[nH]c12)c1cc2cccc(Cl)c2c(=O)n1-c1ccccc1 [duvelisib]
Procedure, shortened: as §1

gandotinib = compound: Cc1cc(Nc2cc(CN3CCOCC3)c3nc(C)c(Cc4ccc(Cl)cc4F)n3n2)n[nH]1 [gandotinib]
Procedure, shortened: as §1

tozasertib = compound: Cc1cc(Nc2cc(N3CCN(C)CC3)nc(Sc3ccc(NC(=O)C4CC4)cc3)n2)n[nH]1 [tozasertib]
Procedure, shortened: as §1

[7] = compound: Cc1cc(SCc2sc(-c3ccc(C(F)(F)F)cc3)nc2C)ccc1OCC(=O)O
Procedure, shortened: as §1

doramapimod = compound: Cc1ccc(-n2nc(C(C)(C)C)cc2NC(=O)Nc2ccc(OCCN3CCOCC3)c3ccccc23)cc1 [doramapimod]
Procedure, shortened: as §1

ispinesib = compound: Cc1ccc(C(=O)N(CCCN)[C@@H](c2nc3cc(Cl)ccc3c(=O)n2Cc2ccccc2)C(C)C)cc1 [ispinesib]
Procedure, shortened: as §1

UniProt Q9NYB0, sequence (Q9NYB0 whole entry, looked up): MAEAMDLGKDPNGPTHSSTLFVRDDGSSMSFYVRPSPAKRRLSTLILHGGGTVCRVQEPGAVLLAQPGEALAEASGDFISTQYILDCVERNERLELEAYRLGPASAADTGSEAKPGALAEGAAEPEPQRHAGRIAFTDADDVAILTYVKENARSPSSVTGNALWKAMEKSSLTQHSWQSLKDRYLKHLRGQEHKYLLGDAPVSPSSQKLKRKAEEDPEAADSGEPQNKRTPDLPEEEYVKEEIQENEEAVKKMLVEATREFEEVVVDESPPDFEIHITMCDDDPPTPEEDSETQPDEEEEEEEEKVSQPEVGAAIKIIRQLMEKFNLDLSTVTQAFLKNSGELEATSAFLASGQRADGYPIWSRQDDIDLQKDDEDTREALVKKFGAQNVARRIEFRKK
UniProt O60493, sequence (O60493 whole entry, looked up): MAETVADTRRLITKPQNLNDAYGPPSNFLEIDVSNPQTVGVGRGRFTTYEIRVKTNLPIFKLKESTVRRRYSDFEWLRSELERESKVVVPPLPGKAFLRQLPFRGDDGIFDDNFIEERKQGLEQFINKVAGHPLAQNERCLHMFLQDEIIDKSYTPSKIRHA
UniProt Q8WVK2, sequence (Q8WVK2 whole entry, looked up): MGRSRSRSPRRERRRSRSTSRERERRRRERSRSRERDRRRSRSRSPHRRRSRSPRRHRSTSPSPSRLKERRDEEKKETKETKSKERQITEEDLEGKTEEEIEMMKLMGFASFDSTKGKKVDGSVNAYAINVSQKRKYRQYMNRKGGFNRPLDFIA
UniProt Q9UMY4, sequence (Q9UMY4 whole entry, looked up): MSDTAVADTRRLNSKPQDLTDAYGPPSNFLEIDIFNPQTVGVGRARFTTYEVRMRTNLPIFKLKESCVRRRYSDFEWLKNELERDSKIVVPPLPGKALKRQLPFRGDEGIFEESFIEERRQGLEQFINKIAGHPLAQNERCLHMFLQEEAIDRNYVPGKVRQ
UniProt Q9Y5L4, sequence (Q9Y5L4 whole entry, looked up): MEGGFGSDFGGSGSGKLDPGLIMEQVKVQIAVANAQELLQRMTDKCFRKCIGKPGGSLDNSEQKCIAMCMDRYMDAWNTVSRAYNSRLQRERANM
UniProt P23497, sequence (P23497 whole entry, looked up): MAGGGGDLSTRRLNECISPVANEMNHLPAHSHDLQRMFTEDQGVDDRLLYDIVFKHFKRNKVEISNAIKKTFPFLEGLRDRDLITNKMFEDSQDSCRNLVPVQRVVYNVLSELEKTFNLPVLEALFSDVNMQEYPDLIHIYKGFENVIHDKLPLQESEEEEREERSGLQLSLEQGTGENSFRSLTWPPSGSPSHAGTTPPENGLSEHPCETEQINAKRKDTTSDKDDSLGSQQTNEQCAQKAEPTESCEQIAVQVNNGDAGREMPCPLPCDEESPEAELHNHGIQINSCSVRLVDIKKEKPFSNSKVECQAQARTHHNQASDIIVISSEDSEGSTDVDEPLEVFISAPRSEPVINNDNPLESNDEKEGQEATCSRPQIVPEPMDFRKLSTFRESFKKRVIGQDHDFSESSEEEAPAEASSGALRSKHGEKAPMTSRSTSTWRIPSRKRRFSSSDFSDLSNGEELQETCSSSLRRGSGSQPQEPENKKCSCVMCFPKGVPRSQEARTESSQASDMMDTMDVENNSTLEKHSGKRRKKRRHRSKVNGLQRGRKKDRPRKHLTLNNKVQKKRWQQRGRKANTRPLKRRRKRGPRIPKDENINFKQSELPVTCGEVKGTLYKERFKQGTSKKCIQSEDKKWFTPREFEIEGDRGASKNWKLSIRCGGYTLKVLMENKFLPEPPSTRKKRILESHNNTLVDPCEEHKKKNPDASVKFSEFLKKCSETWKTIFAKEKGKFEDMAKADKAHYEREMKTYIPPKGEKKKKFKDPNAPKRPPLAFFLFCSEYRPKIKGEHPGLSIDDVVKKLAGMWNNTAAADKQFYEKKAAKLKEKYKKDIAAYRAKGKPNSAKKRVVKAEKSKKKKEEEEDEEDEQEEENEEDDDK
UniProt Q15833, sequence (Q15833 whole entry, looked up): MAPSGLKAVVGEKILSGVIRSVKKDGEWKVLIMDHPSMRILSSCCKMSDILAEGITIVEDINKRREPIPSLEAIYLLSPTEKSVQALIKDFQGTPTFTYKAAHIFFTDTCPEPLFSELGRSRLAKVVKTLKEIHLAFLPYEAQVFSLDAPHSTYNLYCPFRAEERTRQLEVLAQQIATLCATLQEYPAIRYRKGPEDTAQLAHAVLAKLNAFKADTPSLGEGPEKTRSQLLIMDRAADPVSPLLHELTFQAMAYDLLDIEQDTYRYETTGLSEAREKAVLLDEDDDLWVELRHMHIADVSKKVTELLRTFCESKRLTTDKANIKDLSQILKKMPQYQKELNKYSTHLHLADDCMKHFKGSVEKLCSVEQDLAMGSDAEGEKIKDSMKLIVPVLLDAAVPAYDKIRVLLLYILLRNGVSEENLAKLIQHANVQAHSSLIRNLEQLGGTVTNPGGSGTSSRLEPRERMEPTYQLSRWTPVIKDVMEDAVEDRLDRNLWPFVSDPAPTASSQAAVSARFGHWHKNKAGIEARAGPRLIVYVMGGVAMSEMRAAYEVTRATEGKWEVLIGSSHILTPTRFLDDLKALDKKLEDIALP
UniProt Q96CQ1, sequence (Q96CQ1 whole entry, looked up): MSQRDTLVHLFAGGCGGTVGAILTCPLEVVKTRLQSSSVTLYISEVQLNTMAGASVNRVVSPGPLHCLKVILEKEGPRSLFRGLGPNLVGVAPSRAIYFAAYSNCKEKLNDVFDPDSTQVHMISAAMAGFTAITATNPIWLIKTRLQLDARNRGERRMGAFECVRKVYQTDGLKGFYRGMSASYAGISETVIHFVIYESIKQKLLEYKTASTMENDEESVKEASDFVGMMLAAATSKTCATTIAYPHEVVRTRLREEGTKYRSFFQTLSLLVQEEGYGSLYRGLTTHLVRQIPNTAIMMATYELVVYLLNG
UniProt O95149, sequence (O95149 whole entry, looked up): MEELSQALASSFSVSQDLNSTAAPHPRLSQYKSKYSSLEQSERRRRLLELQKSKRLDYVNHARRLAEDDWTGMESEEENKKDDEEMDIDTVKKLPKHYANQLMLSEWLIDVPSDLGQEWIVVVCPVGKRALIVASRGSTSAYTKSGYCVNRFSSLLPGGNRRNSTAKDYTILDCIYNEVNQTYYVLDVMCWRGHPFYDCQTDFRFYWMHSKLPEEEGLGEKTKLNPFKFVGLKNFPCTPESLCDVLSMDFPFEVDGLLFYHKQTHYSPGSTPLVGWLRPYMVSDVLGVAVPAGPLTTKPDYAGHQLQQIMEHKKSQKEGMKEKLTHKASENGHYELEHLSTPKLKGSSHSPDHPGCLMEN
UniProt O14975, sequence (O14975 whole entry, looked up): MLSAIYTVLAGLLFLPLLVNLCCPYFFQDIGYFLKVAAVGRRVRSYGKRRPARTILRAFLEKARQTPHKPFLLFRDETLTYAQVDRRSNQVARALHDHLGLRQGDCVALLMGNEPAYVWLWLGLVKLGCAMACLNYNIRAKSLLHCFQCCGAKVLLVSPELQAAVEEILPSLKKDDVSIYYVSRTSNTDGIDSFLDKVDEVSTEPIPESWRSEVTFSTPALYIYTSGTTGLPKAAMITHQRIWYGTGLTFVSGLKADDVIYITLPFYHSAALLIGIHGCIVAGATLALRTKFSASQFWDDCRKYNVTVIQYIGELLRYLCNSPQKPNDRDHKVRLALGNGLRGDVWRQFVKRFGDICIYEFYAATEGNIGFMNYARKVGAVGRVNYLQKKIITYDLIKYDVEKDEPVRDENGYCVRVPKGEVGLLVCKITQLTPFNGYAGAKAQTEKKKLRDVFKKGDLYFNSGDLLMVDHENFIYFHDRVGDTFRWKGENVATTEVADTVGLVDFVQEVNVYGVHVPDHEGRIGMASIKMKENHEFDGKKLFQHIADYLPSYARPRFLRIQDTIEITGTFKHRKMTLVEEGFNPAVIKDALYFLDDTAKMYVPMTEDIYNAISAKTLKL
UniProt Q08170, sequence (Q08170 whole entry, looked up): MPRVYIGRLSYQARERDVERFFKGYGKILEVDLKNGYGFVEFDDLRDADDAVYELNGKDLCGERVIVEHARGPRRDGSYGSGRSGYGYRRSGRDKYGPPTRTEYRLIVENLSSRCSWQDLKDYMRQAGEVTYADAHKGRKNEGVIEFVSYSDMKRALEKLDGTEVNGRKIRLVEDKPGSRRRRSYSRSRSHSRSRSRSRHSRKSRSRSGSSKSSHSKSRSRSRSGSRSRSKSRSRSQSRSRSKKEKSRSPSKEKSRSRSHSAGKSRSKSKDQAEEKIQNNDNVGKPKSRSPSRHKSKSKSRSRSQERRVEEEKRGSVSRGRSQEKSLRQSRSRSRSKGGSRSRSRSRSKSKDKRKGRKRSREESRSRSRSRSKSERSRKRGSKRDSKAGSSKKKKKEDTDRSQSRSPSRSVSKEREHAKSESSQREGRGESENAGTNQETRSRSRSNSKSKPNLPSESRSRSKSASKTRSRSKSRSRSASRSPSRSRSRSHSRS

Target	log2 fold change [1]	log2 fold change (filanesib)	log2 fold change (zotarolimus)	log2 fold change (idasanutlin)	log2 fold change (alisertib)	log2 fold change [2]	log2 fold change (gefitinib)	log2 fold change [3]	log2 fold change (lapatinib)	log2 fold change (pictilisib)	log2 fold change [4]	log2 fold change (crizotinib)	log2 fold change [5]	log2 fold change [6]	log2 fold change (duvelisib)	log2 fold change (gandotinib)	log2 fold change (tozasertib)	log2 fold change [7]	log2 fold change (doramapimod)	log2 fold change (ispinesib)
SP100 isoform 4 (UniProt P23497)	0.05	0	0.013	-0.022	-0.026	-0.242 (active)	0.024	0.036	0.188	0.013	-0.002	0.062	0.071	-0.1	0.074	-0.008	0.033	-0.016	-0.046	0.062
TERF2IP (UniProt Q9NYB0)	-0.034	0.052	0.045	0.025	-0.032	-0.119	0.013	0.025	-0.008	-0.036	-0.021	0.085	-0.072	-0.099	0.016	0.028	0.108	0.005	-0.019	0.044
SUPT5H (UniProt O00267)	0.02	-0.005	0.042	-0.062	-0.003	0.058	0.028	0.027	-0.006	0.05	0.057	0.049	0.129	-0.057	0.084	-0.043	0	0.079	-0.043	0.02
SLC27A2 (UniProt O14975)	0.089	-0.033	0.032	0.257	-0.034	0.046	0.156	-0.052	0.112	0.034	0.273 (active)	0.046	-0.005	-0.031	0.094	0.094	0.166	0.108	0.027	-0.056
SNRNP27 (UniProt Q8WVK2)	-0.075	0.03	-0.156	0.121	-0.003	-0.015	-0.011	0.135	0.005	-0.009	0.002	0.038	-0.069	0.072	0.041	0.013	-0.084	-0.065	-0.056	-0.119
SNX12 isoform 1 (UniProt Q9UMY4)	-0.029	-0.027	-0.007	0.039	0.005	-0.008	0.035	0.09	-0.006	-0.002	0.004	-0.055	0.081	0.007	-0.162	-0.204	0.021	0.044	-0.036	-0.097
SNUPN (UniProt O95149)	0.001	-0.09	-0.007	0.05	-0.013	-0.05	0.014	0.005	0.019	-0.021	0.019	-0.187	0.045	-0.007	-0.001	-0.074	0.017	-0.014	-0.007	0.029
SLC25A36 (UniProt Q96CQ1)	0.006	-0.069	0.013	-0.064	-0.03	0.083	-0.014	0.001	0.107	0.052	0.016	0.067	-0.061	-0.011	0.195	0.313	-0.059	-0.089	-0.027	-0.021
TIMM13 (UniProt Q9Y5L4)	0.206	-0.091	0.042	-0.043	-0.006	-0.3 (active)	-0.002	-0.01	0.027	-0.056	-0.047	0.051	0.151	-0.115	0.079	-0.002	0.038	0.006	0.039	0.12
STXBP2 isoform 3 (UniProt Q15833)	0.021	0.001	-0.043	0.043	-0.034	0.045	0.043	-0.066	0.007	-0.091	0.049	-0.301	0.022	0.039	0.019	-0.03	0.03	0.17	0.152	-0.306
TARS2 (UniProt Q9BW92)	-0.487 (active)	-0.02	-0.006	-0.084	-0.021	0.044	-0.023	0.041	-0.022	0.004	0.022	0.024	0.094	-0.002	0.049	-0.173	0.057	0.009	0.015	-0.094
SNX3 (UniProt O60493)	-0.049	0.012	0.022	0.075	0.074	-0.08	0.01	0.056	-0.026	-0.03	-0.035	-0.106	0.062	0.048	-0.385 (active)	-0.164	-0.023	0.085	0.04	-0.141
SRSF4 (UniProt Q08170)	-0.085	0.234	0.053	0.207	-0.137	-0.04	-0.014	-0.089	0.137	-0.007	-0.055	0.011	-0.248	0	-0.064	0.077	0.071	0.031	0.073	-0.021
